AC50 and outcome data for 40 molecules are collected here from PubChem BioAssay (EPA / NIEHS).

Structures are written as SMILES. Calls of active or inactive are those of the source. How the source made its calls: active means hit-call score of the fitted dose curve at least 0.9, where 1 is the maximum; inactive means score below 0.9.

Sequence of CCAAT/enhancer-binding protein beta (Homo sapiens) (P17676 whole entry, looked up): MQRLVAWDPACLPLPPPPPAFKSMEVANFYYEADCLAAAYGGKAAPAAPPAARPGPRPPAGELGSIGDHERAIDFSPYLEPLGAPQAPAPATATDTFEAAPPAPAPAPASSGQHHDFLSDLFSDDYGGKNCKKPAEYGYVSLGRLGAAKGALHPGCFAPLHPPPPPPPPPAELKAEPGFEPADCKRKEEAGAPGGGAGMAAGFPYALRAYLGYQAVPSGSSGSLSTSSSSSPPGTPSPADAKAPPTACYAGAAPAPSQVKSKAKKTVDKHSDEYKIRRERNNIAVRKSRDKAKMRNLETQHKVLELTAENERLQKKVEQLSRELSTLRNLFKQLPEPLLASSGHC

Tested on in the first assay: not listed separately
Briefly: ATG_CRE_CIS: Attagene CIS-FACTORIAL HepG2 Assay for human cAMP Responsive Element (CRE) binding protein 3 (AID 2282926). Conditions: HepG2 CRE cis-reporter, Attagene multiplexed mRNA; actives raise or lower the signal. A digest of the protocol:
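Readout: fluorescently labelled reporter transcripts resolved by capillary electrophoresis after RT-PCR, taken 24 h post-dosing in transfected HepG2. Endogenous transcription factor activity drives each cis-element reporter; gain or loss of signal fitted relative to DMSO control.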
As for `CCC(=O)Oc1ccc(/C(CC)=C(\CC)c2ccc(OC(=O)CC)cc2)cc1`, the AC50 was 25.9 µM (active).
Turning to `c1ccc(CNCc2ccccc2)cc1`, the molecule was classed as inactive.
Consider `CCCCCCCCCCC=CC#N`, for which the call was inactive.
As to `C=C[Si](C)(C)O[Si](C)(C)C=C`, the molecule was classed as inactive.
As for `Cc1ccc(N)c([N+](=O)[O-])c1`, the molecule was called inactive.
Turning to `CCOC(=O)N1CCC(=C2c3ccc(Cl)cc3CCc3cccnc32)CC1`, the outcome was inactive.
Take `NC(=O)NNC(N)=O`: the molecule was classed as inactive.
For the molecule `CCC(C)C=O` (configuration not stated), the molecule was called inactive.
For the molecule `O=P(O)(O)Oc1ccccc1`, the outcome was inactive.
For `CCCCC(CC)COC(=O)c1ccccc1O` (configuration not stated), the outcome was inactive.
`CC(=O)Oc1ccc(C)cc1`: the call was inactive.
`C[C@]12C=CC(=O)C=C1CC[C@@H]1[C@@H]2[C@@H](O)C[C@@]2(C)[C@H]1CC[C@]2(O)C(=O)CO`: the molecule was called inactive.
Regarding `CC(C)c1ccc2cc(C(C)C)ccc2c1`, the AC50 was 62 µM (active).
As to `CCC(CO)CO`, the result was inactive.
Take `O=c1cc(-c2ccccc2)oc2ccccc12`: the result was inactive.
The same measure, in the same setting: the value for `O=Cc1ccc(CO)o1` was “inactive”; that for `CC1=CC[C@H]2C[C@@H]1C2(C)C` was “inactive”.

The target of a further assay is CCAAT/enhancer-binding protein beta (Homo sapiens) (UniProt P17676). Kind of assay: ATG_C_EBP_CIS: Attagene CIS-FACTORIAL HepG2 Assay for human CCAAT/Enhancer Binding Protein (C/EBP) beta (AID 2282927). Conditions: HepG2 Attagene cis-factorial transcription factor reporter; actives raise or lower the signal. A digest of the protocol:
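HepG2, transient MRTU transfection, 24 h treatment. RT-PCR plus CE fluorescence; DMSO negative control, bidirectional fit.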
Consider `Cc1cc(=O)n(-c2ccccc2)n1C`, for which the outcome was inactive.
Take `CC1(C)[C@H]2CC[C@]1(C)C(=O)C2`: the outcome was inactive.
As to `C=C[Si](OC(C)=O)(OC(C)=O)OC(C)=O`, the outcome was inactive.
As to `COC=O`, the result was inactive.
As for `C=CC=CC=CCCCCC`, the result was inactive.
With `Cc1ccc(N/N=c2\c(=O)cc/c(=N/Nc3ccc(S(=O)(=O)O)cc3)c2=O)c(C)c1`, the outcome was inactive.
The same measure, in the same setting: the value for `C1CN(SSN2CCOCC2)CCO1` was “inactive”.
Consider `O=S(=O)(O)c1cc(S(=O)(=O)O)c2ccc3c(S(=O)(=O)O)cc(S(=O)(=O)O)c4ccc1c2c43`, for which the result was inactive.
As for `CCC(CC)C(=O)O`, the outcome was inactive.
For `O=C1c2ccccc2C(=O)C1c1nc2ccccc2c(Br)c1O`, the result was inactive.
For the molecule `NNC(=O)c1cccc(C(=O)NN)c1`, the result was inactive.
Regarding `CC(=O)Nc1ccc2c(c1)Cc1cc(NC(C)=O)ccc1-2`, the result was inactive.
For the molecule `CCOC(=O)c1ccc(N(C)C)cc1`, the result was inactive.
For `C=C(C)[C@@H]1CCC2=CCC[C@@H](C)[C@]2(C)C1`, the outcome was inactive.
For `CCCNC(=O)NS(=O)(=O)c1ccc(Cl)cc1`, the outcome was inactive.
On to `COCc1c(C(C)C)nc(C(C)C)c(/C=C/[C@@H](O)C[C@@H](O)CC(=O)O)c1-c1ccc(F)cc1`, for which the result was inactive.
`COC(F)(F)C(F)(C(F)(F)F)C(F)(F)F`: the outcome was inactive.
Turning to `Nc1ccc(N=Nc2ccccc2)c(N)n1`, the outcome was inactive.
Same read-out and setting: the value for `Cc1ccc2c(c1)C(=O)c1ccccc1C2=O` was “inactive”; that for `CC(C)(C)c1n[nH]c(=O)n(N)c1=O` was “inactive”; that for `COc1ccc2nc(N)sc2c1` was “inactive”.
Consider `COC(=O)c1c(C)cc(O)c(C)c1O`, for which the result was inactive.
As for `CC1(C)O[C@@H]2C[C@H]3[C@@H]4C[C@H](F)C5=CC(=O)C=C[C@]5(C)[C@@]4(F)[C@@H](O)C[C@]3(C)[C@]2(C(=O)CO)O1`, the outcome was inactive.
On to `CCC(=O)Oc1ccc(/C(CC)=C(\CC)c2ccc(OC(=O)CC)cc2)cc1`, for which the result was inactive.
For `c1ccc(CNCc2ccccc2)cc1`, the outcome was inactive.
As to `CCCCCCCCCCC=CC#N`, the result was inactive.
In the case of `C=C[Si](C)(C)O[Si](C)(C)C=C`, the outcome was inactive.
As for `Cc1ccc(N)c([N+](=O)[O-])c1`, the result was inactive.
`CCOC(=O)N1CCC(=C2c3ccc(Cl)cc3CCc3cccnc32)CC1`: the outcome was inactive.
Consider `NC(=O)NNC(N)=O`, for which the result was inactive.
For the molecule `CCC(C)C=O` (configuration not stated), the outcome was inactive.
Turning to `O=P(O)(O)Oc1ccccc1`, the outcome was inactive.
On to `CCCCC(CC)COC(=O)c1ccccc1O` (configuration not stated), for which the outcome was inactive.
`CC(=O)Oc1ccc(C)cc1`: the result was inactive.
For `C[C@]12C=CC(=O)C=C1CC[C@@H]1[C@@H]2[C@@H](O)C[C@@]2(C)[C@H]1CC[C@]2(O)C(=O)CO`, the outcome was inactive.
As to `CC(C)c1ccc2cc(C(C)C)ccc2c1`, the AC50 is 64.6 µM (active).
Regarding `CCC(CO)CO`, the outcome was inactive.
For `O=c1cc(-c2ccccc2)oc2ccccc12`, the result was inactive.
For the molecule `O=Cc1ccc(CO)o1`, the result was inactive.
For the molecule `CC1=CC[C@H]2C[C@@H]1C2(C)C`, the result was inactive.

Tested on in another assay: not listed separately
Kind of assay: ATG_CMV_CIS: Attagene CIS-FACTORIAL HepG2 Assay for human CMV (Internal Marker) (AID 2282928).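 Further: endpoint acts as a background internal control marker rather than a target.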 Conditions: HepG2 CMV promoter reporter, transcription factor profiling; actives raise or lower the signal. The method in brief:
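Reporter transcripts from transfected HepG2 cells are isolated after 24 h of chemical dosing, reverse-transcribed and amplified. Fragments labeled with 6-FAM are cut with HpaI and quantified by capillary electrophoresis; DMSO defines baseline.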
`Cc1cc(=O)n(-c2ccccc2)n1C`: the result was inactive.
For `CC1(C)[C@H]2CC[C@]1(C)C(=O)C2`, the outcome was inactive.
With `C=C[Si](OC(C)=O)(OC(C)=O)OC(C)=O`, the outcome was inactive.
Same read-out and setting: the entry for `COC=O` is “inactive”; for `C=CC=CC=CCCCCC` it is “inactive”; for `Cc1ccc(N/N=c2\c(=O)cc/c(=N/Nc3ccc(S(=O)(=O)O)cc3)c2=O)c(C)c1` it is “inactive”.
On to `C1CN(SSN2CCOCC2)CCO1`, for which the molecule was classed as inactive.
For `O=S(=O)(O)c1cc(S(=O)(=O)O)c2ccc3c(S(=O)(=O)O)cc(S(=O)(=O)O)c4ccc1c2c43`, the molecule was classed as inactive.
On to `CCC(CC)C(=O)O`, for which the outcome was inactive.
`O=C1c2ccccc2C(=O)C1c1nc2ccccc2c(Br)c1O`: the molecule was classed as inactive.
On to `NNC(=O)c1cccc(C(=O)NN)c1`, for which the result was inactive.
Take `CC(=O)Nc1ccc2c(c1)Cc1cc(NC(C)=O)ccc1-2`: the result was inactive.
On to `CCOC(=O)c1ccc(N(C)C)cc1`, for which the molecule was called inactive.
In the case of `C=C(C)[C@@H]1CCC2=CCC[C@@H](C)[C@]2(C)C1`, the concentration at half-maximal activity (AC50) was 67 µM (active).
Consider `CCCNC(=O)NS(=O)(=O)c1ccc(Cl)cc1`, for which the molecule was classed as inactive.
Same read-out and setting: the entry for `COCc1c(C(C)C)nc(C(C)C)c(/C=C/[C@@H](O)C[C@@H](O)CC(=O)O)c1-c1ccc(F)cc1` is “inactive”; for `COC(F)(F)C(F)(C(F)(F)F)C(F)(F)F` it is “inactive”; for `Nc1ccc(N=Nc2ccccc2)c(N)n1` it is “inactive”.
For the molecule `Cc1ccc2c(c1)C(=O)c1ccccc1C2=O`, the AC50 was 21.5 µM (active).
In the case of `CC(C)(C)c1n[nH]c(=O)n(N)c1=O`, the molecule was called inactive.
In the case of `COc1ccc2nc(N)sc2c1`, the call was inactive.
Take `COC(=O)c1c(C)cc(O)c(C)c1O`: the molecule was called inactive.
Regarding `CC1(C)O[C@@H]2C[C@H]3[C@@H]4C[C@H](F)C5=CC(=O)C=C[C@]5(C)[C@@]4(F)[C@@H](O)C[C@]3(C)[C@]2(C(=O)CO)O1`, the result was inactive.
For `CCC(=O)Oc1ccc(/C(CC)=C(\CC)c2ccc(OC(=O)CC)cc2)cc1`, the result was inactive.
The same measure, in the same setting: the value for `c1ccc(CNCc2ccccc2)cc1` was “inactive”.
Regarding `CCCCCCCCCCC=CC#N`, the concentration at half-maximal activity (AC50) was 100 µM (active).
As to `C=C[Si](C)(C)O[Si](C)(C)C=C`, the call was inactive.
For `Cc1ccc(N)c([N+](=O)[O-])c1`, the molecule was called inactive.
With `CCOC(=O)N1CCC(=C2c3ccc(Cl)cc3CCc3cccnc32)CC1`, the AC50 is 7.56 µM (active).
In the case of `NC(=O)NNC(N)=O`, the molecule was classed as inactive.
For the molecule `CCC(C)C=O` (configuration not stated), the result was inactive.
`O=P(O)(O)Oc1ccccc1`: the result was inactive.
As to `CCCCC(CC)COC(=O)c1ccccc1O` (configuration not stated), the outcome was inactive.
Regarding `CC(=O)Oc1ccc(C)cc1`, the outcome was inactive.
Regarding `C[C@]12C=CC(=O)C=C1CC[C@@H]1[C@@H]2[C@@H](O)C[C@@]2(C)[C@H]1CC[C@]2(O)C(=O)CO`, the molecule was called inactive.
For `CC(C)c1ccc2cc(C(C)C)ccc2c1`, the half-maximal activity concentration (AC50) is 45.5 µM (active).
In the case of `CCC(CO)CO`, the outcome was inactive.
With `O=c1cc(-c2ccccc2)oc2ccccc12`, the AC50 is 27.7 µM (active).
With `O=Cc1ccc(CO)o1`, the call was inactive.
Same read-out and setting: the entry for `CC1=CC[C@H]2C[C@@H]1C2(C)C` is “inactive”.
